# Laboratory results taken from PubChem BioAssay AID463212 (Sanford-Burnham Center for Chemical Genomics, 2010).
# The whole screen tested about 330,000 compounds, of which about 4,400 (1.3%) were called active. The sample as a whole holds a higher share of actives than the screen did. A number with no mark means an inactive call.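 Rule for the calls: active = growth inhibition of the mutant yeast at or above 50%; inactive = the rest.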
# Experiment: growth inhibitors of tim23-1 mutant yeast, primary screen, luminescence, uHTS (AID 463212);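 note: temperature-sensitive mutant grown at 25 °C; plate controls were DMSO-treated mutant yeast for no effect and medium wells lacking yeast for full effect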
# Conditions: S. cerevisiae tim23-1 growth, BacTiter-Glo luminescence, 24 h; at 20 µM; stronger effect = higher value
row,SMILES,inhibition
1,Cc1ccc(-n2ncc(C(=O)NC3CC3)c2C2CCN(C(=O)OC(C)(C)C)CC2)c(C)c1,13.5%
2,COc1ccc(C2/C(=C(/O)c3ccccc3)C(=O)C(=O)N2C)c(OC)c1 (configuration not stated),12%
3,O=C(CN1CCN(c2ccc(F)cc2)CC1)Nc1ccccc1,7.47%
4,O=C(NC1CC2CCCC(C1)N2C(=O)N1CCCCC1)C1CCCCC1 (configuration not stated),19.4%
5,CN1CCN(C(CNS(=O)(=O)c2cccs2)c2cccnc2)CC1 (configuration not stated),7.24%
6,O=C(O)C#Cc1cccc2ccccc12,7.2%
7,CC[C@]1(C(=O)OC)[C@H]2C(=O)N(Cc3ccccc3)C(=O)[C@H]2[C@H]2CN=C(SCc3ccc(C#N)cc3)N21,46.4%
8,CCC(=O)N1CCN(c2ccccc2NC(=O)COc2cccc(C)c2C)CC1,13.7%
9,Cc1cc(C)c(-c2c(O)c3ccccc3n(C)c2=O)c(C)c1,4.89%
10,COC(=O)C(C)NC(=O)COc1ccc2ccccc2c1 (configuration not stated),7.67%
11,CCc1ccc(NC(=O)CS(=O)CC(=O)N2CCN(c3ccccc3F)CC2)cc1 (configuration not stated),-23.1%
12,CN(CCC1CCOCC1)C(=O)CC1C(=O)NCCN1Cc1cccc(F)c1 (configuration not stated),-8.17%
13,Fc1ccc(-c2ccc(NCCN3CCOCC3)nn2)cc1,-3.29%
14,Cc1cccc(N2C(=O)SC(SC(=Nc3ccccc3)Nc3ccccc3)C2=O)c1 (configuration not stated),49.6%
15,COc1ccc(-c2nc3cc(C)ccn3c2NC2CCCCC2)cc1SC1CCCCC1,52.3% (active)
16,Cc1ccc(C2CC(=O)NC(SCC(=O)OCc3ccccc3)=C2C#N)o1 (configuration not stated),59.1% (active)
17,CSC(=S)N/N=C/c1c[nH]c2ccccc12,63.2% (active)
18,COc1ccc(C(=O)CCC(=O)Nc2ccc(Cl)cc2)cc1,12.1%
19,Cc1cc(C)nc(NC2=NCC(=O)N2c2ccc(Cl)cc2)n1,-5.7%
20,CC(C)NC(=O)/C(C#N)=C\c1ccc(N(C)C)c(Br)c1,61% (active)
21,C=CCn1c(=O)c(C(=O)Nc2ncccc2O)c(O)c2ccccc21,33.8%

row,SMILES,inhibition
1,CC1=C(C(=O)OCC2CCCCC2)C(c2ccc(F)cc2)NC(=O)N1 (configuration not stated),23.5%
2,CC(=O)Nc1ccc(S(=O)(=O)NC2(C(F)(F)F)C(=O)NC(C)=C2C#N)cc1 (configuration not stated),10.8%
3,CCCCOc1ccc(CON(C(C)=O)C(C)=O)cc1Cl,27%
4,CCC(C)OC(=O)C(C)Oc1ccc(-c2ccccc2)cc1 (configuration not stated),3.46%
5,CC(=O)n1cc([C@@H]2C=C(C(=O)N3CCN(Cc4ccc5c(c4)OCO5)CC3)O[C@H](OCc3ccc(CO)cc3)C2)c2ccccc21,5.34%
6,CCOc1ccc(C(c2c(C)[nH][nH]c2=O)c2c(C)[nH][nH]c2=O)cc1OCC,54.5% (active)
7,Cc1cc(=O)oc(C)c1C(=O)NC1CC(C)(C)NC(C)(C)C1,13.7%
8,O=C(NCCc1ccc(F)cc1)c1ccc(S(=O)(=O)N2CCCCC2)cc1,53.6% (active)
9,CC/C(O)=C1\C(=O)CC(C)(C)CC1=NCCc1nc2ccccc2[nH]1,-7.57%
10,COc1ccc(N(Cc2cc3ccc(C)cc3[nH]c2=O)S(=O)(=O)c2ccccc2)cc1,48.9%
11,COc1cc(N2C(=O)CSC2=S)cc(OC)c1OC,23.9%
12,O=C1C(C=NCC2CCCO2)=C(O)c2ccccc21 (configuration not stated),6.49%
13,O=C1NC[C@@H](Cc2ccc(O)cc2)N(CCc2cccc(F)c2)C1=O,11.4%
14,CC(OC(=O)c1ccc2ccccc2n1)C(=O)c1ccccc1 (configuration not stated),10.7%
15,Cc1cccc(-c2nc(Nc3ccc(O)cc3)c3ccccc3n2)c1,62.7% (active)
16,COc1ccc(C(=O)C(C)OC(=O)c2cccc(S(=O)(=O)Nc3c(C)n(C)n(-c4ccccc4)c3=O)c2)cc1 (configuration not stated),15.2%
17,Cc1ccc(C(=O)Nc2ccc(NC(=O)c3cccs3)cc2)c(C)c1,11.9%
18,CC1CCCN(CCCNC(=O)CN2C(=O)COc3ccc(S(=O)(=O)N4CCOCC4)cc32)C1 (configuration not stated),-34.2%
19,COc1ccccc1CCCNC(=O)C1CCC(=O)N(CCN2CCOCC2)C1 (configuration not stated),-0.497%
20,Cc1cc(C)nc(SCc2ccccc2C#N)n1,8%
21,Cc1ccc2nc(/C(C#N)=C\c3ccc(OC(=O)c4cccs4)cc3)[nH]c2c1,-4.69%

row,SMILES,inhibition
1,Cn1nnc2cc(C(=O)NCCC3=CCCCC3)ccc21,-1.3%
2,CNC(=O)/C(C#N)=C/c1c(F)cccc1Cl,75.8% (active)
3,O=C(NC(Nc1nc2ccc([N+](=O)[O-])cc2s1)(C(F)(F)F)C(F)(F)F)c1ccccc1,80.5% (active)
4,CCN(C(=O)COC(=O)C1CCN(S(=O)(=O)c2ccc(C)c(C)c2)CC1)C1CCS(=O)(=O)C1 (configuration not stated),0.758%
5,O=C(N/N=C\c1cccc(Br)c1)c1ccccc1-n1cccc1,53.7% (active)
6,S=C(NNC(=S)NC1CC2CCC1C2)NC1CC2C=CC1C2 (configuration not stated),13.8%
7,O=C1C=C(c2cccc(Cl)c2O)C[C@@H](c2ccc(F)cc2)C1,63.4% (active)
8,CC(=O)Nc1ccc(S(=O)(=O)NC2(C(F)(F)F)C(=O)Nc3c2c(=O)[nH]c(=O)n3Cc2ccccc2)cc1 (configuration not stated),3.06%
9,O=c1ccc2c(-c3ccccc3S(=O)(=O)O)c3ccc(O)c(O)c3oc-2c1O,56% (active)
10,CCS(=O)(=O)Nc1cccc(-c2cc(-c3ccccc3)c3cc(C)ccc3n2)c1,29.6%
11,CCCCN1C(=O)/C(=C(/C#N)C(N)=O)c2ccccc21,21.8%
12,O=C(COC(=O)CNC(=O)C1CCCCC1)Nc1cccc(F)c1,17.5%
13,CC1(C)C2CCC1(C)C(OC(=O)CCn1ccnc1)C2 (configuration not stated),13.1%
14,COCCNC(=O)CN1C(=O)CSc2ncccc21,11.6%
15,O=C(Nc1ccccc1)c1nnsc1S(=O)(=O)c1ccc(Cl)cc1,59.8% (active)
16,C/C(CC(=O)Nc1cccc(F)c1)=N\NC(=O)C(=O)NC1CCCCC1,18.3%
17,CCCCNC(=O)CCn1nc(-c2ccc(Cl)cc2)ccc1=O,18%
18,O=C(NCc1ccccc1)c1onc(CSc2nc3ccccc3[nH]2)c1C(=O)NCc1ccccc1,6.16%
19,O=C(CNC(=O)c1ccc(-c2ccccc2)cc1)OCc1ccc(Cl)cc1,-7.6%
20,Cc1cc(NC(=O)CSCc2nc(-c3cccc(Cl)c3)oc2C)no1,1.1%
